“And” between values parts separate entries of the source, which are not always exact repeats. Equal entries are not always repeated. Inconclusive results are not listed. Where a call stands in place of a potency, no number is given. The source made the active and inactive calls. The call rests on the fitted dose curve; in most records, active means well fitted curve in the direction sought with a large enough effect; inconclusive means small, poorly fitted or top-dose-only effect, or another doubt; inactive means no such curve, though single readings can be large; an effect the other way counts as inactive or inconclusive.
How the values were obtained:
[1] = qHTS of pediatric cancer cell lines to identify multiple opportunities for drug repurposing: Primary screen for OHS-50 cells (AID 1347103); further: nearly all actives have a fitted effect of over 40% in size; further: potency means the concentration at half of the fitted maximal effect
In short: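 Cells (500-1,000/well) rested 5 h, then received compounds for 48 h; metabolically active cells were measured by CellTiter-Glo luminescence. Final concentrations spanned up to 46 µM (MIPE, 11-point) or 0.59 nM-46 µM (NPC, 8-point) in primary screens, 11-point in follow-ups.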

[2] = qHTS of pediatric cancer cell lines to identify multiple opportunities for drug repurposing: Primary screen for RD cells (AID 1347104); further: nearly all actives have a fitted effect of over 55% in size; further: potency means the concentration at half of the fitted maximal effect
In short: (§1)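 Plated cells (500-1,000 per well, growth media) were allowed to settle for 5 hours, treated with compound dilutions for 48 hours, then lysed with CellTiter-Glo for 15 min at room temperature before luminescence reading.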

[3] = qHTS of pediatric cancer cell lines to identify multiple opportunities for drug repurposing: Primary screen for MG 63 (6-TG R) cells (AID 1347105); further: nearly all actives have a fitted effect of over 50% in size; further: potency means the concentration at half of the fitted maximal effect
In short: as §1

[4] = qHTS of pediatric cancer cell lines to identify multiple opportunities for drug repurposing: Primary screen for control Hh wild type fibroblast cells (AID 1347106);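 further: series mostly up to about 46 µM; a drop in luminescence marks cytotoxicity and a rise apparent proliferation; nearly all actives have a fitted effect of over 55% in size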
In short: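 Viability after 48 h compound treatment at 37C, 500-1,000 cells/well, read as ATP luminescence with CellTiter-Glo. Primary screens used 11-point (MIPE, 0.78 nM-46 µM) or 8-point (NPC, 0.59 nM-46 µM) final concentrations; follow-up screens used 11-point dilutions.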

[5] = qHTS of pediatric cancer cell lines to identify multiple opportunities for drug repurposing: Primary screen for Rh30 cells (AID 1347107); further: series mostly up to about 46 µM; nearly all actives have a fitted effect of over 75% in size
In short: (§2)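 Cells (500-1,000/well) in growth media were settled 5 h at 37 degrees C, then given compounds for 48 h. Viability was read as CellTiter-Glo luminescence. Primary runs used MIPE at 11 points (0.78 nM-46 µM) and NPC at 8 points (0.59 nM-46 µM); follow-ups used 11 points.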

[6] = qHTS of pediatric cancer cell lines to identify multiple opportunities for drug repurposing: Primary screen for Rh41 cells (AID 1347108); further: nearly all actives have a fitted effect of over 70% in size; further: potency means the concentration at half of the fitted maximal effect
In short: as §1

[7] = qHTS of pediatric cancer cell lines to identify multiple opportunities for drug repurposing: Confirmatory screen for NB1643 cells (AID 1347109); further: nearly all actives have a fitted effect of over 45% in size; further: potency means the concentration at half of the fitted maximal effect
In short: as §2

[8] = qHTS of pediatric cancer cell lines to identify multiple opportunities for drug repurposing: Confirmatory screen for SK-N-MC cells (AID 1347111);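 further: potency means the concentration at half of the fitted maximal effect; cells exposed to compound for 48 h before the readout; nearly all actives have a fitted effect of over 70% in size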
In short: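 Metabolically active cells were quantified by ATP-dependent luminescence (CellTiter-Glo, 15 min at room temperature) following 48 h treatment. Cells had been plated at 500-1,000 per well and settled for 5 h beforehand.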

Compound | Potency [1] | Potency [2] | Potency [3] | Potency [4] | Potency [5] | Potency [6] | Potency [7] | Potency [8]
CNNCc1ccc(C(=O)NC(C)C)cc1 | inactive | inactive | inactive | inactive | inactive | inactive |  | 
Cc1nnc(C(=O)NC(C)(C)c2nc(C(=O)NCc3ccc(F)cc3)c(O)c(=O)n2C)o1 | inactive | inactive | inactive | inactive | inactive | inactive |  | 
Cc1ccc(S(=O)(=O)N[C@@H](Cc2ccccc2)C(=O)CCl)cc1 | 19.3 µM (active) | 26.4 µM (active) | 29.6 µM (active) | inactive |  | 18.7 µM (active) |  | 
CCCCc1oc2ccc(NS(C)(=O)=O)cc2c1C(=O)c1ccc(OCCCN(CCCC)CCCC)cc1 | 10.9 µM (active) and 15.5 µM (active) | 18.7 µM (active) and 23.7 µM (active) | 21.1 µM (active) | inactive |  | 23.5 µM (active) |  | 
CC[C@H](NC(C)C)[C@H](O)c1ccc(O)c2[nH]c(=O)ccc12 | inactive | inactive | inactive | inactive | inactive | inactive |  | 
CCN[C@H]1C[C@H](C)S(=O)(=O)c2sc(S(N)(=O)=O)cc21 | inactive | inactive | inactive |  | inactive | inactive |  | 
COC(c1ccccc1)(c1ccccc1)[C@H](Oc1nc(C)cc(C)n1)C(=O)O | inactive |  | inactive | inactive | inactive | inactive |  | 
CCOC(=O)[C@H](CCc1ccccc1)N[C@H]1CS[C@H](c2cccs2)CN(CC(=O)O)C1=O |  |  |  | inactive | inactive |  | inactive | 9.27 µM (active)
CCCCCCNC(=O)n1cc(F)c(=O)[nH]c1=O | inactive |  | inactive |  | inactive | inactive |  | 
Cc1cc(NS(=O)(=O)c2ccc(N)cc2)no1 | inactive |  | inactive |  | inactive | inactive |  | 
CC(C)OC(=O)OCOP(=O)(CO[C@H](C)Cn1cnc2c(N)ncnc21)OCOC(=O)OC(C)C |  | inactive | inactive | inactive | inactive | inactive |  | 
CCC(C)(C)c1ccc(CC(C)CN2C[C@@H](C)O[C@@H](C)C2)cc1 (stereo partly specified) |  | inactive | inactive | inactive | inactive | inactive |  | 
CO[C@@]12[C@H](COC(N)=O)C3=C(C(=O)C(C)=C(N)C3=O)N1C[C@@H]1N[C@@H]12 | 3.85 µM (active) |  | 14.8 µM (active) | inactive |  | 13.3 µM (active) and 11.8 µM (active) | 1.04 µM (active) | 2.08 µM (active)
Nc1ccc(S(=O)(=O)Nc2ccccn2)cc1 | inactive | inactive | inactive |  | inactive | inactive |  | 
CCCOc1ccc(C(=O)OCCN(CC)CC)cc1N | inactive | inactive | inactive |  | inactive | inactive |  | 

From PubChem BioAssay (NCATS)
